Measurements published in PubChem BioAssay.
The source made the active and inactive calls. Unless noted, no rule for the calls is given here.

How the values were obtained:
[1] = test system: Wnt5a (protein binding on small-molecule microarray); assay: small molecules binding Wnt5a protein – biophysical, small-molecule microarray, 635/667 nm fluorescence, primary screen (AID 1142); details: 635 nm fluorescence, higher = more signal;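 also: fluorescence read at 667 nm with signal to noise per printed feature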
[2] = ATP-based viability of Huh7 replicon cells – cell-based, CellTiter-Glo luminescence, basal, 48 h, cytotoxicity control for HCV replication inhibitor project, primary screen (AID 1143); details: higher = more signal, called active from +8 up or from −8 down;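 also: Huh7 hepatoma cells carrying a hepatitis C replication reporter with no stimulus; test concentration not given here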
[3] = Pseudomonas biofilm growth suppression – PAO1 strain, BacTiter-Glo luminescence, LB-PBS, primary screen (AID 1144); details: P. aeruginosa PAO1 biofilm, 12 h, higher = more signal
[4] = basal CRE-LacZ reporter activity in PC12 – cell-based, unstimulated, primary screen (AID 1145); details: no forskolin, luminescence, 4.5 h, higher = more signal, called active from +8 up or from −8 down
[5] = forskolin-driven CRE-LacZ activity in PC12 – cell-based, CRE-LacZ reporter, forskolin-stimulated, primary screen (AID 1146); details: luminescence, 4.5 h, higher = more signal, called active from +8 up or from −8 down;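 also: PC12 cells with 6xCRE LacZ reporter stimulated by forskolin 10 µM; beta-galactosidase reporter signal reflecting CREB driven transcription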
[6] = target: Streptavidin (Streptomyces avidinii) (UniProt P22629); assay: compounds binding control protein streptavidin – biophysical, small-molecule microarray, 635/667 nm fluorescence, artefact control for SMM compound annotation, primary screen (AID 1147); details: higher = more signal;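 also: signal reflects streptavidin binding to arrayed compounds as a control protein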
Sequence of Streptavidin (Streptomyces avidinii) (P22629 whole entry, looked up): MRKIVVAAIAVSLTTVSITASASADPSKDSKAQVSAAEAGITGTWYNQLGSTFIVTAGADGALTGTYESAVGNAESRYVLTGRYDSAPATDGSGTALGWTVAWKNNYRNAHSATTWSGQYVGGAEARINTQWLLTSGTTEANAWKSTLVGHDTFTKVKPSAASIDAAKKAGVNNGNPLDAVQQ

[7] = probe aInhba binding on compound microarray – biochemical, small-molecule microarray, 635/667 nm fluorescence, primary screen (AID 1148); details: higher = more signal;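 also: score merges 667nm spot fluorescence with signal-to-noise for antibody binding to printed compounds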
Torsin-1A (Homo sapiens) [8] = target: Torsin-1A (Homo sapiens) (UniProt O14656); assay: TOR1A wild-type binding on microarray – cell lysate, small-molecule microarray, lysate, 635/667 nm, primary screen (AID 1149); details: COS7 hTOR1A-WT lysate, 635 nm fluorescence, higher = more signal
Sequence of Torsin-1A (Homo sapiens) (O14656 whole entry, looked up): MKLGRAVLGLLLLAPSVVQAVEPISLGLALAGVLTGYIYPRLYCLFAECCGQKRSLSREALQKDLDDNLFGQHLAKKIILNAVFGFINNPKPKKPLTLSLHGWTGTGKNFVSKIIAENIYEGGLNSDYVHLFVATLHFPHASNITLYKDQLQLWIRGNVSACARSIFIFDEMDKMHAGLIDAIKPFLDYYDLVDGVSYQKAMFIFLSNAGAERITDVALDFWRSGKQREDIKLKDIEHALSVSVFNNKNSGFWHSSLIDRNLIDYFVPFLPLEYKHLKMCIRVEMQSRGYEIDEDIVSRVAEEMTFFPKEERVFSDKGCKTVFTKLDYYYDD

Torsin-1A (Homo sapiens) [9] = target: Torsin-1A (Homo sapiens) (UniProt O14656); assay: torsin A mutant lysate binding on microarrays – cell lysate, small-molecule microarray, COS7 lysate, 635/667 nm fluorescence, primary screen (AID 1150); details: COS7 hTOR1A mutant lysate, 635 nm fluorescence, higher = more signal;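 also: score pools 667 nm emission and signal to noise measuring lysate protein binding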
[10] = test system: Sonic hedgehog protein (Shh); assay: Sonic hedgehog microarray binding compounds – biochemical, small-molecule microarray, 635/667 nm fluorescence, primary screen (AID 1151); details: 635 nm fluorescence, higher = more signal;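 also: Shh protein binding to compounds spotted on small-molecule microarray slides; score combines spot fluorescence intensity with signal-to-noise across triplicate slides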
[11] = optical density shifts of acrAB sulA E. coli – strain DRC41, OD650, 48 h, E. coli filamentation inducer project, primary screen (AID 1152); details: higher = more signal, called active from +8 up or from −8 down;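 also: E. coli MC1000 strain DRC41 lacking acrAB efflux pump and sulA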
[12] = probe aLefty1 binding on compound microarray – biochemical, small-molecule microarray, 635/667 nm fluorescence, primary screen (AID 1153); details: higher = more signal;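 also: score merges spot fluorescence with signal-to-noise ratio from the scanned slide images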
[13] = plasmodial surface anion channel blockers, osmotic lysis – cell-based, P. falciparum Indochina, OD700, 1 h, primary screen (AID 1154); details: P. falciparum Indochina infected RBC osmotic lysis, higher = more signal, called active from +8 up or from −8 down
[14] = plasmodial surface anion channel blockers, osmotic lysis – cell-based, P. falciparum Indochina, OD700, 2 h, primary screen (AID 1155);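 also: lysis reports solute entry through the parasite surface anion channel PSAC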; details: P. falciparum Indochina infected erythrocytes, higher = more signal, called active from +8 up or from −8 down
[15] = changes in parasitized red cell lysis, either direction – P. falciparum Indochina, OD700, 3 h, PSAC antagonist project, primary screen (AID 1156); details: P. falciparum-infected erythrocytes, osmotic lysis, higher = more signal, called active from +8 up or from −8 down
[16] = plasmodial surface anion channel blockers, osmotic lysis – cell-based, P. falciparum Indochina, OD700, 18 h, primary screen (AID 1157); details: P. falciparum Indochina infected erythrocytes, osmotic lysis OD700, 18 h; higher = more signal, called active from +8 up or from −8 down
[17] = S6 kinase pathway phospho-S6 level changes – cell-based, A549, cytoblot, luminescence, serum-stimulated, primary screen (AID 1158); details: 5 h, higher = more signal;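 also: serum-stimulated A549 lung adenocarcinoma cells; signal is phosphorylated S6 detected by cytoblot immunostaining with HRP secondary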
[18] = target: NADPH oxidase 2 (Homo sapiens) (UniProt P04839); assay: compounds shifting NOX2 Amplex Red fluorescence – cell-based, HEK293-NOX2, PMA-stimulated, NOX inhibitor project, primary screen (AID 1159); details: 45 min, higher = more signal, called active from +8 up or from −8 down; also: test concentration not given here
Sequence of NADPH oxidase 2 (Homo sapiens) (P04839 whole entry, looked up): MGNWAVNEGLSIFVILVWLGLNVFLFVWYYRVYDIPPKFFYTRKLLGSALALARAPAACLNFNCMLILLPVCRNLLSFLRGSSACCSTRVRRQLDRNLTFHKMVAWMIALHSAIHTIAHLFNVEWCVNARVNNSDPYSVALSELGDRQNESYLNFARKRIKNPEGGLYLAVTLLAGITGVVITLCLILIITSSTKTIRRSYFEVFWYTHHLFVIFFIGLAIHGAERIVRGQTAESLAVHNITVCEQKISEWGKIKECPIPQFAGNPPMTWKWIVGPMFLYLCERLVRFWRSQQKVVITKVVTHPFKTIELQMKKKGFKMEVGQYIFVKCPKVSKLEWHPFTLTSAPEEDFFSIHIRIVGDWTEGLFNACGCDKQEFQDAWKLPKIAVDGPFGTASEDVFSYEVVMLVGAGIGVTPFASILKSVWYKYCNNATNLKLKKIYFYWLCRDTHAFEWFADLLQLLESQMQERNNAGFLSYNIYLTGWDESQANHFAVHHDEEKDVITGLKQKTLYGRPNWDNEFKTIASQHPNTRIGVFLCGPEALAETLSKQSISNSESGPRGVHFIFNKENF

[19] = target: NADPH oxidase 4 (Homo sapiens) (UniProt Q9NPH5); assay: compounds shifting NOX4 Amplex Red fluorescence – cell-based, HEK293-NOX4, tetracycline-induced, NOX inhibitor project, primary screen (AID 1160); details: HEK293-NOX4, Amplex Red H2O2 fluorescence, 45 min; higher = more signal, called active from +8 up or from −8 down
Sequence of NADPH oxidase 4 (Homo sapiens) (Q9NPH5 whole entry, looked up): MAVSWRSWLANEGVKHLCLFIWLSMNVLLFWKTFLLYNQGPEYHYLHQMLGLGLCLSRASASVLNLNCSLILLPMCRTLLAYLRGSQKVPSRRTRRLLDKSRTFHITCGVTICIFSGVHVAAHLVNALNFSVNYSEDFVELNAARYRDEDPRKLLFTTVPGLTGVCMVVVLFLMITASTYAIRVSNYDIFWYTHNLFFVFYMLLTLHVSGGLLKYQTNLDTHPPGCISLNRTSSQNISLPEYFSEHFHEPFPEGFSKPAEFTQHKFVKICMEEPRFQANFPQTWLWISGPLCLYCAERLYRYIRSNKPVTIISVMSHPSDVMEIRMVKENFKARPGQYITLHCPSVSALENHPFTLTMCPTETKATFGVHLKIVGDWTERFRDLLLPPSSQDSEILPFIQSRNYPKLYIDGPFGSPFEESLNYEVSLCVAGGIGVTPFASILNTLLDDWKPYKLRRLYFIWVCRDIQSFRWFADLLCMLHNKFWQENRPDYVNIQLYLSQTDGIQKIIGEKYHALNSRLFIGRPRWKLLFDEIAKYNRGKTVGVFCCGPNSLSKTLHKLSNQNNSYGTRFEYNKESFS

[20] = target: NADPH oxidase 5 (Homo sapiens) (UniProt Q96PH1); assay: compounds shifting NOX5 Amplex Red fluorescence – cell-based, HEK293-NOX5, NOX inhibitor project, primary screen (AID 1161); details: HEK293-NOX5, ionomycin, 45 min, higher = more signal
Sequence of NADPH oxidase 5 (Homo sapiens) (Q96PH1 whole entry, looked up): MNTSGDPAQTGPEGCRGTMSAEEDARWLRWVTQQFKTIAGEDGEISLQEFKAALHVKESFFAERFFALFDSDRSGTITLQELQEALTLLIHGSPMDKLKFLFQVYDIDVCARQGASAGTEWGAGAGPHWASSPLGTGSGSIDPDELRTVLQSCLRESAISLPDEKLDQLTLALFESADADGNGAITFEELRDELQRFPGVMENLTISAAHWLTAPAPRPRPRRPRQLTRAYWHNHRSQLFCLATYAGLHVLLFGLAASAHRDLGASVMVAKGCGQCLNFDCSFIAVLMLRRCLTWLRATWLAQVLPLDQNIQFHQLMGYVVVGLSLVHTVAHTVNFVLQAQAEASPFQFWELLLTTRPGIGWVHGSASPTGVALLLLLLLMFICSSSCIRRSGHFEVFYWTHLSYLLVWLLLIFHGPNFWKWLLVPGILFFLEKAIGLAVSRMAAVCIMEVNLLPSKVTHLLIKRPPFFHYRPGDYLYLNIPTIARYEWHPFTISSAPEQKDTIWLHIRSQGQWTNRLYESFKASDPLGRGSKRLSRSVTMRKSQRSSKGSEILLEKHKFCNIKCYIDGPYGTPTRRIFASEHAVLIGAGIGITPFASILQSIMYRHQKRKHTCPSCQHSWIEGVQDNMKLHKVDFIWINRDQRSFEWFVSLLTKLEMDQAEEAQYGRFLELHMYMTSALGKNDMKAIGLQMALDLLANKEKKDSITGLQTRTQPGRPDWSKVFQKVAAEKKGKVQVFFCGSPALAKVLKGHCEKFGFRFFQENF

Cc1ccc(C(C)CC(O)C2C=CC3C(=O)N(c4ccccc4)C(=O)C3N2Nc2ccc(C#N)cc2)o1 (stereo not given)
composite z-score [1]: 0.303 | z-score [2]: -1.18 (inactive) | z-score [3]: -0.194 (inactive) | z-score [4]: -0.333 (inactive) | z-score [5]: -0.306 (inactive) | composite z-score [6]: 1.1 | composite z-score [7]: 0.027 | composite z-score (Torsin-1A (Homo sapiens) [8]): 0.279 | composite z-score (Torsin-1A (Homo sapiens) [9]): 0.443 | composite z-score [10]: 0.218 | z-score [11]: 0.249 (inactive) | composite z-score [12]: 0.198 | z-score [13]: 7.4 (inactive) | z-score [14]: 0.478 (inactive) | z-score [15]: 0.45 (inactive) | z-score [16]: -0.397 (inactive) | z-score [17]: 0.729 | z-score [18]: -2.43 (inactive) | z-score [19]: -3.34 (inactive) | z-score [20]: -2.6

CCOC(=O)C1=CCC(c2ccccc2)N(S(=O)(=O)c2ccc([N+](=O)[O-])cc2)C1 (stereo not given)
composite z-score [1]: -0.206 | z-score [2]: -3.61 (inactive) | z-score [3]: 0.697 (inactive) | z-score [4]: 1.23 (inactive) | z-score [5]: -0.536 (inactive) | composite z-score [6]: 0.108 | composite z-score [7]: -0.128 | composite z-score (Torsin-1A (Homo sapiens) [8]): 0.331 | composite z-score (Torsin-1A (Homo sapiens) [9]): 0.458 | composite z-score [10]: 0.188 | z-score [11]: -0.72 (inactive) | composite z-score [12]: 0.0451 | z-score [13]: 2.62 (inactive) | z-score [14]: 0.987 (inactive) | z-score [15]: 1.4 (inactive) | z-score [16]: 0.46 (inactive) | z-score [17]: -0.412 | z-score [18]: 0.528 (inactive) | z-score [19]: -0.114 (inactive) | z-score [20]: -0.023

CCOC(=O)C[C@H]1[C@H](OC(=O)c2ccc(-c3ccccc3)cc2)[C@@H](NC(=O)CC(C)C)c2cc(OCCCO)ccc2N1C(=O)c1ccccc1
composite z-score [1]: 0.121 | z-score [2]: -0.092 (inactive) | z-score [3]: 0.0804 (inactive) | z-score [4]: 0.469 (inactive) | z-score [5]: -0.375 (inactive) | composite z-score [6]: 0.216 | composite z-score [7]: -0.0963 | composite z-score (Torsin-1A (Homo sapiens) [8]): -0.477 | composite z-score (Torsin-1A (Homo sapiens) [9]): 0.289 | composite z-score [10]: 1.03 | z-score [11]: -0.674 (inactive) | composite z-score [12]: 0.113 | z-score [13]: 1.18 (inactive) | z-score [14]: 0.389 (inactive) | z-score [15]: -0.0732 (inactive) | z-score [16]: 0.336 (inactive) | z-score [17]: 0.574 | z-score [18]: 0.403 (inactive) | z-score [19]: -0.742 (inactive) | z-score [20]: 1.74

O=C1N(CCS(=O)(=O)c2ccccc2)Cc2ccccc2[C@@H]2OC(c3ccc(OCCCO)cc3)=N[C@]12CCS(=O)(=O)c1ccccc1
composite z-score [1]: 1.24 | z-score [2]: -1.5 (inactive) | z-score [3]: 0.151 (inactive) | z-score [4]: 3.2 (inactive) | z-score [5]: -0.897 (inactive) | composite z-score [6]: 0.844 | composite z-score [7]: -0.108 | composite z-score (Torsin-1A (Homo sapiens) [8]): 0.827 | composite z-score (Torsin-1A (Homo sapiens) [9]): 1.51 | composite z-score [10]: 1.4 | z-score [11]: -0.769 (inactive) | composite z-score [12]: 0.568 | z-score [13]: 26 (active) | z-score [14]: 18.8 (active) | z-score [15]: 3.14 (inactive) | z-score [16]: 2.44 (inactive) | z-score [17]: -0.355 | z-score [18]: 1.5 (inactive) | z-score [19]: 2.01 (inactive) | z-score [20]: 1.96

O=C1[C@@H]2[C@@H](CC(COc3ccccc3)=C3[C@@H](CCc4ccccc4)OB(O)C[C@@H]32)C(=O)N1Cc1ccccc1
composite z-score [1]: -0.0294 | z-score [2]: -1.91 (inactive) | z-score [3]: 0.132 (inactive) | z-score [4]: 1.94 (inactive) | z-score [5]: -1.12 (inactive) | composite z-score [6]: 0.376 | composite z-score [7]: -0.0161 | composite z-score (Torsin-1A (Homo sapiens) [8]): 0.0258 | composite z-score (Torsin-1A (Homo sapiens) [9]): 0.256 | composite z-score [10]: 0.919 | z-score [11]: -1.45 (inactive) | composite z-score [12]: 0.0089 | z-score [13]: 11.2 (active) | z-score [14]: 2.04 (inactive) | z-score [15]: -0.791 (inactive) | z-score [16]: 0.82 (inactive) | z-score [17]: 0.17 | z-score [18]: -0.0449 (inactive) | z-score [19]: -0.128 (inactive) | z-score [20]: -0.199

O=C1C2C=CC(C(O)c3cccc(O)c3)N(Nc3ccccc3)C2C(=O)N1c1ccccc1 (stereo not given)
composite z-score [1]: -0.105 | z-score [2]: -2.93 (inactive) | z-score [3]: -1.06 (inactive) | z-score [4]: -0.14 (inactive) | z-score [5]: 1.37 (inactive) | composite z-score [6]: 0.318 | composite z-score [7]: -0.0645 | composite z-score (Torsin-1A (Homo sapiens) [8]): -0.338 | composite z-score (Torsin-1A (Homo sapiens) [9]): -0.283 | composite z-score [10]: -0.461 | z-score [11]: -1.09 (inactive) | composite z-score [12]: 0.315 | z-score [13]: 6.48 (inactive) | z-score [14]: 0.214 (inactive) | z-score [15]: 0.185 (inactive) | z-score [16]: 0.115 (inactive) | z-score [17]: 0.109 | z-score [18]: -3.44 (inactive) | z-score [19]: -6.62 (inactive) | z-score [20]: -6.85

Cc1ccccc1C(O)C1C=CC2C(=O)N(c3ccccc3)C(=O)C2N1Nc1ccc([N+](=O)[O-])cc1 (stereo not given)
composite z-score [1]: -0.0078 | z-score [2]: -0.52 (inactive) | z-score [3]: -0.35 (inactive) | z-score [4]: 0.78 (inactive) | z-score [5]: 0.598 (inactive) | composite z-score [6]: 1.77 | composite z-score [7]: 0.3 | composite z-score (Torsin-1A (Homo sapiens) [8]): 0.992 | composite z-score (Torsin-1A (Homo sapiens) [9]): 0.593 | composite z-score [10]: 0.176 | z-score [11]: -0.467 (inactive) | composite z-score [12]: 0.186 | z-score [13]: 26.5 (active) | z-score [14]: 11.2 (active) | z-score [15]: 2.6 (inactive) | z-score [16]: 1.52 (inactive) | z-score [17]: -0.483 | z-score [18]: -1.29 (inactive) | z-score [19]: -3.58 (inactive) | z-score [20]: -1.83

C=CCN1C(=O)[C@]2(O[C@H](CCO)[C@@H]([Si](C)(C)c3ccc(OC)cc3)[C@@H]2C)c2cc(N3C(=O)COc4ccccc43)ccc21
composite z-score [1]: 0.01 | z-score [2]: -8.07 (active) | z-score [3]: 0.518 (inactive) | z-score [4]: 27.2 (active) | z-score [5]: -3.5 (inactive) | composite z-score [6]: 0.435 | composite z-score [7]: -0.0245 | composite z-score (Torsin-1A (Homo sapiens) [8]): -0.339 | composite z-score (Torsin-1A (Homo sapiens) [9]): 0.072 | composite z-score [10]: 1.18 | z-score [11]: 0.512 (inactive) | composite z-score [12]: 0.142 | z-score [13]: 6.04 (inactive) | z-score [14]: 2.56 (inactive) | z-score [15]: -0.398 (inactive) | z-score [16]: 0.742 (inactive) | z-score [17]: 2.03 | z-score [18]: 0.617 (inactive) | z-score [19]: 0.0613 (inactive) | z-score [20]: -1.94

COCCOC(=O)N1C(=O)[C@@]2(c3cc(C#CCNC(N)=O)ccc31)[C@H](c1ccc(O)cc1)N1[C@H](c3ccccc3)[C@H](c3ccccc3)OC(=O)[C@H]1[C@@H]2C(=O)N1CCN(c2ncccn2)CC1
composite z-score [1]: 0.0474 | z-score [2]: 0.259 (inactive) | z-score [3]: -0.648 (inactive) | z-score [4]: -0.589 (inactive) | z-score [5]: -0.249 (inactive) | composite z-score [6]: 0.374 | composite z-score [7]: -0.0898 | composite z-score (Torsin-1A (Homo sapiens) [8]): 0.652 | composite z-score (Torsin-1A (Homo sapiens) [9]): 0.747 | composite z-score [10]: 0.905 | z-score [11]: -0.279 (inactive) | composite z-score [12]: -0.191 | z-score [13]: 2.78 (inactive) | z-score [14]: 1.32 (inactive) | z-score [15]: 0.528 (inactive) | z-score [16]: 0.973 (inactive) | z-score [17]: -0.43 | z-score [18]: 1.23 (inactive) | z-score [19]: -0.121 (inactive) | z-score [20]: 1.13
